Compounds without any hit were thinned out: in the full panel of roughly 83,000, 20% have a hit.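 Plates (96-well) were seeded with cells, treated with compound at one concentration, and incubated for 48 hours before percent growth was determined.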 Unmarked numbers belong to inactive results. Calls of active or inactive are those of the source. The calls were made as follows: active = growth percent below 10; inactive = the rest.
Assays:
Test in all cases: NCI-60 one-dose screen, 48 h (100 = growth as untreated, 0 = no growth, -100 = all killed)
Settings in all cases: 10 µM unless noted
DU-145 prostate = tested on: DU-145 prostate
K-562 leukemia = tested on: K-562 leukemia
MALME-3M melanoma = tested on: MALME-3M melanoma
MDA-MB-231 breast = tested on: MDA-MB-231 breast
RXF 393 renal = tested on: RXF 393 renal
SF-268 CNS = tested on: SF-268 CNS
SF-295 CNS = tested on: SF-295 CNS
SF-539 CNS = tested on: SF-539 CNS
UACC-257 melanoma = tested on: UACC-257 melanoma
M14 melanoma = tested on: M14 melanoma
HCT-15 colon = tested on: HCT-15 colon
HT29 colon = tested on: HT29 colon
SNB-75 CNS = tested on: SNB-75 CNS
SNB-19 CNS = tested on: SNB-19 CNS
U251 CNS = tested on: U251 CNS
PC-3 prostate = tested on: PC-3 prostate
SK-MEL-5 melanoma = tested on: SK-MEL-5 melanoma
UACC-62 melanoma = tested on: UACC-62 melanoma
LOX IMVI melanoma = tested on: LOX IMVI melanoma
SK-MEL-28 melanoma = tested on: SK-MEL-28 melanoma

Structure (SMILES) | growth (DU-145 prostate) [%] | growth (K-562 leukemia) | growth (MALME-3M melanoma) | growth (MDA-MB-231 breast) [%] | growth (RXF 393 renal) [%] | growth (SF-268 CNS) [%] | growth (SF-295 CNS) [%] | growth (SF-539 CNS) [%] | growth (UACC-257 melanoma) [%] | growth (M14 melanoma) [%] | growth (HCT-15 colon) [%] | growth (HT29 colon) [%] | growth (SNB-75 CNS) [%] | growth (SNB-19 CNS) [%] | growth (U251 CNS) [%] | growth (PC-3 prostate) [%] | growth (SK-MEL-5 melanoma) [%] | growth (UACC-62 melanoma) [%] | growth (LOX IMVI melanoma) [%] | growth (SK-MEL-28 melanoma) [%]
N#Cc1c(N2CCOCC2)nc(=S)[nH]c1-c1ccco1 | 79.2 | 88.4% | 2.17% (active) | 61.1 | 71.3 | 77.3 | 47.4 | 78.5 | 92.8 | 39.8 | 71.4 | 63.7 | 15.9 | 83.8 | 76.4 | 42.6 | 62.6 | 43.7 | 63.7 | 77.6
CCCCN(CC)CC(CC)Nc1cc(OC)cc2cccnc12 (stereo not given) | 110 | 114% | 110% | 115 | 122 | 104 | 109 | 102 | 92.9 | 109 | 97.2 | 103 | 100 | 110 | 101 | 96.5 | 99.9 | 106 | 114 | 121
C[C@@H]1C[C@H]2C(=O)O[C@@H](C)[C@H](NC(=O)[C@H](Cc3cc(F)cc(F)c3)NC(=O)Nc3ccc(Cl)cc3F)C(=O)N3C[C@H](O)C[C@H]3C(=O)N3CCN(C)C[C@H]3C(=O)N[C@@H](C)C(=O)N2C1 | 41.3 | 27.7% | 45.4% | 27.9 | 88.1 | 29.1 | 38.9 | 51.3 | 19.8 | 72.9 | 107 | 32.5 | 22.8 | 20.3 | 21.1 | 18.1 | 64.6 | 31.1 | 43.4 | 41.3
Cc1nn(-c2ccccc2)c(N2CCOCC2)c1-c1nc2ccc([N+](=O)[O-])cc2[nH]1 | 98.4 | 88.4% | 105% | 109 | 113 | 89.7 | 99.8 | 109 | 106 | 108 | 91.5 | 113 | 95.7 | 103 | 102 | 112 | 95.7 | 83.4 | 92.1 | 102
O=[N+]([O-])c1ccc(O)c(-c2nc3ccccc3s2)c1 | 86.8 | 52.7% | 44.7% | 75.3 | 107 | 76.1 | 53.9 | 99 | 83.5 | 83.2 | 89 | 96.6 | 86.9 | 64.1 | 71.6 | 70.6 | 25.3 | 41.3 | 61 | 64.3
O=C1COCCN1c1ccc(Nc2nc(Cl)nc(N3CCOCC3)n2)cc1 | 102 | 100% | 96.3% | 103 | 92.4 | 99.4 | 94.4 | 96.5 | 98.2 | 98.2 | 91.8 | 89.4 | 89.7 | 95.9 | 101 | 96.8 | 100 | 96 | 93.8 | 101
CN(C)c1ccc(N=Nc2ccc3ccccc3c2)cc1 | 98.9 | 82.6% | 101% | 69.5 | 97.7 | 87.8 | 107 | 93 | 102 | 99.1 | 55.5 | 78.7 | 77.4 | 100 | 76.3 | 75.6 | 87.3 | 90.8 | 72.6 | 103
C=C1C(=O)O[C@H]2[C@H]1CC/C(COC(=O)NCc1ccc(Cn3c(=O)sn(-c4ccc(Cl)cc4)c3=O)cc1)=C\CC[C@@]1(C)O[C@@H]21 | 18.1 | 6.2% (active) | 65.2% | 54.7 | 62 | 83.7 | 99.5 | 90.8 | 72.9 | 59.2 | 54.5 | 37.8 | 79.7 | 91.9 | 90.2 | 76.2 | 97.6 | 76.5 | 58.4 | 101
